We go through five compounds from PubChem BioAssay.

Molecules are shown by their SMILES. The source made the active and inactive calls.

A short description of assay [1]: optical density shifts of acrAB sulA E. coli – strain DRC41, OD650, 48 h, E. coli filamentation inducer project, primary screen (AID 1152).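 Also: E. coli MC1000 strain DRC41 lacking acrAB efflux pump and sulA.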 The note with it: higher = more signal, called active from +8 up or from −8 down.
Assay [2] can be described thus: probe aLefty1 binding on compound microarray – biochemical, small-molecule microarray, 635/667 nm fluorescence, primary screen (AID 1153).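 Also: score merges spot fluorescence with signal-to-noise ratio from the scanned slide images.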 As to conditions: higher = more signal.
Assay [3] in a line: plasmodial surface anion channel blockers, osmotic lysis – cell-based, P. falciparum Indochina, OD700, 1 h, primary screen (AID 1154). As to conditions: P. falciparum Indochina infected RBC osmotic lysis, higher = more signal, called active from +8 up or from −8 down.
Assay [4] is described as follows: plasmodial surface anion channel blockers, osmotic lysis – cell-based, P. falciparum Indochina, OD700, 2 h, primary screen (AID 1155).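 Also: lysis reports solute entry through the parasite surface anion channel PSAC.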 The note with it: P. falciparum Indochina infected erythrocytes, higher = more signal, called active from +8 up or from −8 down.
Assay [5] in a line: changes in parasitized red cell lysis, either direction – P. falciparum Indochina, OD700, 3 h, PSAC antagonist project, primary screen (AID 1156). The note with it: P. falciparum-infected erythrocytes, osmotic lysis, higher = more signal, called active from +8 up or from −8 down.
Assay [6] in a line: plasmodial surface anion channel blockers, osmotic lysis – cell-based, P. falciparum Indochina, OD700, 18 h, primary screen (AID 1157). As to conditions: P. falciparum Indochina infected erythrocytes, osmotic lysis OD700, 18 h; higher = more signal, called active from +8 up or from −8 down.
Assay [7] is described as follows: S6 kinase pathway phospho-S6 level changes – cell-based, A549, cytoblot, luminescence, serum-stimulated, primary screen (AID 1158).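 Also: serum-stimulated A549 lung adenocarcinoma cells; signal is phosphorylated S6 detected by cytoblot immunostaining with HRP secondary.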 As to conditions: 5 h, higher = more signal.
Assay [8] deals with NADPH oxidase 2 (Homo sapiens) (UniProt P04839). Nature of the assay: compounds shifting NOX2 Amplex Red fluorescence – cell-based, HEK293-NOX2, PMA-stimulated, NOX inhibitor project, primary screen (AID 1159). Also: test concentration not given here. As to conditions: 45 min, higher = more signal, called active from +8 up or from −8 down.
In assay [9] the target is NADPH oxidase 4 (Homo sapiens) (UniProt Q9NPH5). Nature of the assay: compounds shifting NOX4 Amplex Red fluorescence – cell-based, HEK293-NOX4, tetracycline-induced, NOX inhibitor project, primary screen (AID 1160). The note with it: HEK293-NOX4, Amplex Red H2O2 fluorescence, 45 min; higher = more signal, called active from +8 up or from −8 down.
Assay [10] has as its target NADPH oxidase 5 (Homo sapiens) (UniProt Q96PH1). Nature of the assay: compounds shifting NOX5 Amplex Red fluorescence – cell-based, HEK293-NOX5, NOX inhibitor project, primary screen (AID 1161). As to conditions: HEK293-NOX5, ionomycin, 45 min, higher = more signal.
Assay [11] is described as follows: compound effects on lung adenocarcinoma cell viability – A549, calcein-AM fluorescence, 48 h, basal, profiling panel (AID 1162). Also: test concentration not given here. The note with it: higher = more signal.
A short description of assay [12]: compound effects on differentiated 3T3-L1 adipocyte viability – cell-based, 3T3-L1 adipocytes, calcein-AM fluorescence, 48 h, basal, profiling panel (AID 1163). Also: test concentration not given here. The note with it: 3T3-L1 adipocytes viability, higher = more signal.
Assay [13] in a line: compound effects on hepatocellular carcinoma cell viability – HepG2, calcein-AM fluorescence, 48 h, basal, profiling panel (AID 1164). Also: test concentration not given here. As to conditions: higher = more signal.
Assay [14] in a line: compound effects on multiple myeloma cell viability – MM1S, calcein-AM fluorescence, 48 h, basal, profiling panel (AID 1165).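 Also: viability of MM1S multiple myeloma cells under basal unstimulated conditions; test concentration not given here.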 The note with it: higher = more signal.
A short description of assay [15]: calcein-AM signal in unstimulated myeloma cells – cell-based, calcein-AM fluorescence, 48 h, PK04 Diversity Set, profiling panel (AID 1166).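 Also: cells grown under basal conditions without added stimulus; test concentration not given here.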 As to conditions: RPMI8226 myeloma viability, higher = more signal.
The nature of assay [16]: JC-1 mitochondrial signal, unstimulated HepG2 cells – cell-based, JC-1 fluorescence, 24 h, 100 nL compound, profiling panel (AID 1167). Also: test concentration not given here. As to conditions: HepG2 mitochondrial potential, higher = more signal.
A short description of assay [17]: JC-1 mitochondrial signal, unstimulated adipocytes – cell-based, JC-1 fluorescence, 3T3-L1 adipocytes, 24 h, 100 nL compound, profiling panel (AID 1168). Also: test concentration not given here. As to conditions: JC-1 mitochondrial fluorescence, higher = more signal, called active from +8 up or from −8 down.
A short description of assay [18]: JC-1 mitochondrial signal, unstimulated myeloma cells – cell-based, JC-1 fluorescence, RPMI8226, 24 h, 100 nL compound, profiling panel (AID 1169). Also: test concentration not given here. As to conditions: JC-1 mitochondrial potential fluorescence, higher = more signal.
Assay [19] in a line: JC-1 mitochondrial signal, unstimulated MM1S myeloma – cell-based, JC-1 fluorescence, 24 h, 100 nL compound, profiling panel (AID 1170). Also: test concentration not given here. As to conditions: MM1S mitochondrial potential, higher = more signal.
The nature of assay [20]: resazurin metabolic signal in A549 cells – cell-based, resazurin fluorescence, 24 h, PK04 Diversity Set, profiling panel (AID 1171). Also: test concentration not given here. The note with it: A549 viability, higher = more signal, called active from +8 up or from −8 down. A general note: Alamar Blue is a resazurin reagent that responds to reducing activity.

Sequence of NADPH oxidase 2 (Homo sapiens) (P04839 whole entry, looked up): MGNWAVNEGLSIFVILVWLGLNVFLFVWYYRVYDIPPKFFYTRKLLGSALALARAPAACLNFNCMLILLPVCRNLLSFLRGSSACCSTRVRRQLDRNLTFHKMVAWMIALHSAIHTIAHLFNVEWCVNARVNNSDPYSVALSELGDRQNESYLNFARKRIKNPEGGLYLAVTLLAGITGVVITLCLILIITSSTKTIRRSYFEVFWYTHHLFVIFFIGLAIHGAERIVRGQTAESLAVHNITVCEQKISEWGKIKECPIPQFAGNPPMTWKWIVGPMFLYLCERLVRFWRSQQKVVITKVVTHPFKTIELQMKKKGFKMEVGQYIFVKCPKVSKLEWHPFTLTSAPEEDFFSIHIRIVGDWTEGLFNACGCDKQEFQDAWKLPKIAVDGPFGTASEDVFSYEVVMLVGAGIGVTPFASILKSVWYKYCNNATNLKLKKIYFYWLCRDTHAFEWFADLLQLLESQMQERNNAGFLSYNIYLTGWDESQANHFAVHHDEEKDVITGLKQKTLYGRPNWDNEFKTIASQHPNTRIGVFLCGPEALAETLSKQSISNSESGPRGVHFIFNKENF
Sequence of NADPH oxidase 5 (Homo sapiens) (Q96PH1 whole entry, looked up): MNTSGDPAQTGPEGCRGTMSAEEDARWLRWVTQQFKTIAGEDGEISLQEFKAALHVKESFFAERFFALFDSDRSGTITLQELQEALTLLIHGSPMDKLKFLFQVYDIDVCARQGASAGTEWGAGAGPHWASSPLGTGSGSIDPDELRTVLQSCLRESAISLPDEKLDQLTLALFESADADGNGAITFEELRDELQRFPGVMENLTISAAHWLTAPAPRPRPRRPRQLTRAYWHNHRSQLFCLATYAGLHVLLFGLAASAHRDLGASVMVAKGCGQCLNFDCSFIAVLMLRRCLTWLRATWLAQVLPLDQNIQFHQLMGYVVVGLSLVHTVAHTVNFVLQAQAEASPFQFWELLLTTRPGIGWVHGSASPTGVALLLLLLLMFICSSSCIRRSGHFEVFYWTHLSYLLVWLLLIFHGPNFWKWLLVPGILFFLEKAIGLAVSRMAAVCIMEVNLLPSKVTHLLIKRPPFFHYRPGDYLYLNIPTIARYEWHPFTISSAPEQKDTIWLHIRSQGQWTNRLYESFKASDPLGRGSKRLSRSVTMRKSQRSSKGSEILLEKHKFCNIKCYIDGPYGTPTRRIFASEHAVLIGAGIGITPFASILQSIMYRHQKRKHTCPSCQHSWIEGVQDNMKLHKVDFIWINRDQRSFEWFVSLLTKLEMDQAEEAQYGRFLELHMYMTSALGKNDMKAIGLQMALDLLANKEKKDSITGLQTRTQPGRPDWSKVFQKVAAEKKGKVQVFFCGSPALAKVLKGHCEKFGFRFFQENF
Sequence of NADPH oxidase 4 (Homo sapiens) (Q9NPH5 whole entry, looked up): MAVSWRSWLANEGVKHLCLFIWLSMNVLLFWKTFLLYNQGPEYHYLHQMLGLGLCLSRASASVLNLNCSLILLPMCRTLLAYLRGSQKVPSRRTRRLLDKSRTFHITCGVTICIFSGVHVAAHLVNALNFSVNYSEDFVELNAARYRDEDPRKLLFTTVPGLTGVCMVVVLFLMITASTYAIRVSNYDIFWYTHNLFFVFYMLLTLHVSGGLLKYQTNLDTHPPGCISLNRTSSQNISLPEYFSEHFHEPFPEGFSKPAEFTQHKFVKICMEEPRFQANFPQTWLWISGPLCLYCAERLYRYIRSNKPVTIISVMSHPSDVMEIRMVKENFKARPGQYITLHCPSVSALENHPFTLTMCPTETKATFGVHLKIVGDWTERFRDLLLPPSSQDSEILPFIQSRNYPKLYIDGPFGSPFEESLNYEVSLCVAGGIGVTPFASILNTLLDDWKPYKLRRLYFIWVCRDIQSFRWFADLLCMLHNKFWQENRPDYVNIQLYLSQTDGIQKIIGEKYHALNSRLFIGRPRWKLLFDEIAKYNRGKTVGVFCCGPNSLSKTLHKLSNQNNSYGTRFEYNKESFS

On to `COc1ccc(COC(=O)NN=C2C[C@@H](O)[C@@H](O)[C@@H]3[C@@H]4C(=O)N(Cc5ccc6c(c5)OCO6)C(=O)[C@@H]4CC[C@@H]23)cc1`, for which the z-score in [1] was 0.306 (inactive); in [3], 11.8 (active); in assay [4] it was 0.801 (inactive); in assay [5], 0.819 (inactive); in [6], -1.17 (inactive); in assay [7], 1.27. The z-score in [8] was -0.377 (inactive); in assay [9], 0.343 (inactive); in assay [10], 0.964; in [11] it was 0.378; in [12], 1.11; in assay [13] it was -0.273. Moreover, the z-score is -0.652 in [14]; -0.0219 in assay [15]; 0.621 in assay [16]; 1.04 (inactive) in [17]; -0.3 in assay [18]; -1.61 in [19]. In addition, in assay [20], the z-score is 0.0201 (inactive). The composite z-score in assay [2] turned out to be 1.15.
Turning to `CC=CC1=C(CO)[C@H](O)[C@H]2O[C@H]2[C@H]1O`, the z-score was -0.147 (inactive) in [1]; -0.528 (inactive) in assay [3]; -0.52 (inactive) in assay [4]; -0.382 (inactive) in [5]; -0.342 (inactive) in [6]; 0.318 in [7]. Moreover, the z-score in assay [8] is 1.94 (inactive); in assay [9], -1.82 (inactive); in assay [10] it was -0.768; in [11], -0.286; in assay [12] it was 0.292; in assay [13], -0.408. In addition, the z-score in assay [14] is 0.0314; in assay [15] it was -0.054; in assay [16], -0.722; in assay [17], 0.382 (inactive); in [18] it was 0.635; in assay [19], 0.677. Also, the z-score in assay [20] was -0.482 (inactive). Besides, the composite z-score in [2] is -0.45.
Turning to `COC(=O)C1=CCC(c2cccc(Cl)c2)O1` (stereo not given), the z-score is -0.367 (inactive) in [1]; 11.4 (active) in [3]; -0.39 (inactive) in assay [4]; 0.784 (inactive) in assay [5]; -0.963 (inactive) in [6]; 0.61 in assay [7]. The z-score in assay [8] is -3.94 (inactive); in [9], -1.6 (inactive); in assay [10], -4.15; in [11], -0.787; in [12], -0.0098; in assay [13] it was -1.14. In addition, the z-score in [14] was 0.233; in assay [15] it was -0.783; in assay [16], -0.549; in assay [17] it was 0.00619 (inactive); in assay [18] it was -0.757; in assay [19], -0.428. Further, the z-score in [20] is 0.107 (inactive). For the same compound, the composite z-score in assay [2] is -0.0111.
With `COc1ccc([Si](C)(C)[C@H]2[C@H](CC(=O)N3CCC[C@H]3CO)O[C@@]3(C(=O)N(Cc4cccc(N5C(=O)COc6ccccc65)c4)c4ccccc43)[C@@H]2C)cc1`, the z-score was 1.62 (inactive) in assay [1]; 6.56 (inactive) in assay [3]; 0.0867 (inactive) in [4]; -0.749 (inactive) in assay [5]; -0.701 (inactive) in [6]; 1.03 in assay [7]. Besides, the z-score in [8] was 1.1 (inactive); in assay [9], 1.21 (inactive); in assay [10] it was 2.99; in assay [11] it was 0.819; in assay [12], 0.198; in [13], 1.01. Moreover, the z-score in assay [14] is -2.42; in assay [15], -4.37; in assay [16] it was 4.27; in assay [17], 1.86 (inactive); in assay [18], -0.938; in [19], 0.741. Also, the z-score in assay [20] is -0.343 (inactive). The compound further had a composite z-score in assay [2] of 0.169.
For the compound `COCCCNC(=O)[C@]1(CCC(=O)OC(C)(C)C)N=C(c2ccc(OCCCO)cc2)O[C@@H]1c1ccccc1N=[N+]=[N-]`, the z-score is 0.734 (inactive) in [1]; 32.7 (active) in assay [3]; 29.9 (active) in [4]; 4.05 (inactive) in assay [5]; 7.68 (inactive) in assay [6]; 0.0838 in [7]. Also, the z-score in assay [8] is -2.44 (inactive); in [9] it was 1.59 (inactive); in assay [10], -2.19; in assay [11], -0.771; in assay [12] it was 0.463; in [13], -0.0574. Further, the z-score was -0.744 in assay [14]; -0.387 in assay [15]; 1.75 in [16]; 3.61 (inactive) in assay [17]; -0.69 in [18]; -0.984 in assay [19]. Moreover, in [20], the z-score was 0.576 (inactive). For the same compound, the composite z-score in assay [2] is 0.483.
